The whole screen tested about 44,000 compounds, of which fewer than 10 were called active. Calls come from the whole dose curve; as a rule, active = well fitted inhibition curve with a large enough effect; inconclusive = small, poorly fitted or top-dose-only effect; inactive = flat fitted curve, though single readings scatter. The list is a sample of the results.
Biological target: Tumor susceptibility gene 101 protein (Homo sapiens) (UniProt Q99816)
Test: qHTS Validation Assay for Inhibitors of HIV-1 Budding by Blocking the Interaction of PTAP/TSG101: Sytravon Library Screen
Details: Fluorescence polarization, FITC-PTAP peptide/Tsg101, 20 min; series mostly up to 115 µM
Excerpt: Stages of the HIV-1 replication cycle, specifically virus assembly and release, provide underexploited targets for the development of novel antiviral inhibitors. The late stages of HIV-1 replication are mediated by the Gag precursor protein, Pr55Gag. Expression of Pr55Gag is both necessary and sufficient for the production of virus-like particles from Gag-expressing cells. The Gag protein hijacks key host proteins involved in endocytic machinery of the host cell to promote endosomal processing and viral budding. The budding process requires a direct interaction between a […] (PTAP) motif in the p6 domain of Gag and the cellular endosomal sorting protein known as Tsg101. In this way, the Gag PTAP motif promotes the host cells to recruit viral particles to the plasma membrane where the new viral particles are released, effectively turning the host cells into viral factories. A fluorescence polarization assay has been developed to quantitatively measure the PTAP-Tsg101 interaction which can be used to screen for inhibitors of this interaction. This assay was run against the NCGC Sytravon Library collection. NIH Molecular Libraries Probe Production Network [MLPCN] NIH Chemical Genomics Center [NCGC] Grant: R03 MH087464-01A1 PI Name: Dr. Eric Freed, NCI
Two uL of the Tsg101 binding domain in buffer (10 mM HEPES pH 7.5; 0.15 M NaCl, 0.01% Tween 20; 3 mM EDTA;0.1 mM TCEP) was dispensed into Greiner black MB 1536-well plates (final concentration 10 uM). Then, 23 nL of compounds or DMSO were delivered to each well using a pin tool. Finally, 2 uL of a FITC-labeled peptide containing the PTAP motif (1) in the same buffer was dispensed (50 nM final concentration) and the binding was allowed to proceed for 20 min. at r.t. Fluorescent polarization was determined using FITC excitation and polarized emission filters on a Perkin Elmer Envision. Assay cut-off (positive/negative criteria): Actives defined by CRC class, <25 µM; Efficacy <60% inhibition. The total fluorescent intensity from S and P channels will be used to flag fluorescent compounds.

Chain of Tumor susceptibility gene 101 protein (Homo sapiens) (Q99816 whole entry, looked up): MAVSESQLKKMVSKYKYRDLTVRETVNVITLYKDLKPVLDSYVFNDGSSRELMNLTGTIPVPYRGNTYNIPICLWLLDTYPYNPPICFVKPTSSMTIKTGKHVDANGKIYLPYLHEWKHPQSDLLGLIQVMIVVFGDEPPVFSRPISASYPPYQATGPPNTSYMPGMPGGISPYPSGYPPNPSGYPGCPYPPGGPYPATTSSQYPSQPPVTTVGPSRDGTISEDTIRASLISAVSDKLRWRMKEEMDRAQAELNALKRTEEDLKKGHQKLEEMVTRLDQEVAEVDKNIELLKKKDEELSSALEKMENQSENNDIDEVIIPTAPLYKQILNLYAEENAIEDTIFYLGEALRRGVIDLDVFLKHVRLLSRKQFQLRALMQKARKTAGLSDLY

Potency, inactive:
O=C(COc1ccc(Cl)cc1)N(Cc1ccco1)Cc1ccco1
CC1=C(C(=O)OCC2CCCCC2)C(c2c(F)cccc2Cl)CC(=O)N1 (configuration not stated)
CCCCn1cc(S(=O)(=O)c2ccc(OCC)cc2)c(=O)c2cc(OC)c(OC)cc21
CCN1CCN(CCCNC(=O)c2ccc3c(c2)sc2nc(-c4ccc(OC)cc4)cn23)CC1
CC1(C)N=C(SCc2ccccc2Cl)c2ccccc2N1
COc1ccc(NC(=O)c2sc3nc[nH]c(=O)c3c2C)cc1
CCCN(CCC)CCCNC(=O)Cn1cc2c(n1)-c1c(oc(C(=O)N3CCCC3)c1C)CC2
CCN1CCN(C(c2ccc(C)cc2)c2c(O)cc(C)n(Cc3ccco3)c2=O)CC1 (configuration not stated)
CCOC(=O)c1cc2c(=O)n3ccccc3nc2n(CC2CCCO2)c1=NC(=O)c1ccccc1F (configuration not stated)
COc1ccccc1-c1ccnc2[nH]n(-c3ccccc3)c(=O)c12
CNC(=O)c1ccc(-c2nc(CN3CCc4ccccc43)c(C)o2)cc1
CC(C)Cn1c(C2CC(=O)N(c3ccccc3Cl)C2)nc2ccccc21 (configuration not stated)
CC(C)c1ccc(OCC(=O)N(Cc2ccc(N(C)C)cc2)C2CCS(=O)(=O)C2)cc1 (configuration not stated)
CCOC(=O)c1c(C)oc2ccc(N(C(=O)c3ccncc3)S(=O)(=O)c3ccc(CC)cc3)cc12
CCOC(=O)C1CCN(c2nc3c(S(=O)(=O)c4ccc(CC)cc4)nnn3c3ccc(Cl)cc23)CC1
CC(=O)Nc1ccc(NC(=O)C2CCCN(S(=O)(=O)c3ccc4c(c3)CCCC(=O)N4)C2)cc1 (configuration not stated)
COc1ccccc1N1CCN(C(=O)C2CCN(S(=O)(=O)c3c(C)noc3/C=C/c3ccc(C)cc3)CC2)CC1
Cc1cccc(N(C)C(=O)CS(=O)(=O)c2cccc3nsnc23)c1
O=C(CN1C(=O)COc2ccc(S(=O)(=O)N3CCCCCC3)cc21)N1CCN(c2cccc(C(F)(F)F)c2)CC1
O=C(Nc1ccc2oc(-c3ccc(O)c(Br)c3)nc2c1)c1cc2ccccc2o1
Cc1cccc(C(C)C)c1NC(=O)C(NS(=O)(=O)c1cccc2nsnc12)c1ccccc1 (configuration not stated)
COc1ccccc1-n1c(-c2ccc(C)cc2)cn2c3c(=O)n(C)c(=O)n(C)c3nc12
COc1cc(C(=O)N2CCN(c3ccc(Nc4ccc(C)cc4)nn3)CC2)cc(OC)c1OC
CCCCNC(=O)C1CCCN(c2nnc(C)c3c(C)n(-c4ccc(Cl)cc4)nc23)C1 (configuration not stated)
COc1cc(Cl)c(C)cc1NC(=O)CCc1nc2cccnc2n1Cc1cccs1
O=C(COCc1cc(-c2ccc3c(c2)OCO3)on1)N1CCN(c2cccc(Cl)c2)CC1
CCN(CC)S(=O)(=O)c1ccc(C(=O)N=c2sc3cccc(OC)c3n2C)cc1
COc1ccc(-c2cc(-c3ccccc3)nc3c2COc2ccc(Cl)cc2-3)cc1
CCCCN(C)CCCNC(=O)CN1N=C(c2ccc(OC)cc2)CCC1=O
Cc1cccc(Cc2c(C)nc3nc(SCc4ccccc4Cl)nn3c2C)c1
CCOC(=O)C1CCCN(C(=O)c2ccc(-n3ccc4ccccc43)s2)C1 (configuration not stated)
COc1ccc(-c2csc(-c3c(N)c(C(=O)c4ccc(OC)c(OC)c4)n4ccccc34)n2)cc1
COc1ccc(-n2c(SCC(=O)Nc3ccc(Cl)c(C)c3)nc3n[nH]c(C)c3c2=N)cc1
CCOC(=O)C(Cc1ccccc1)NC(=O)CCc1c(C)nc2c(c(C)nn2-c2ccc(C)c(C)c2)c1C (configuration not stated)
COc1ccc2c(c1)Cc1sc(NC(=O)c3ccccc3Br)nc1-2
O=C(Nc1ccc(Oc2ccccc2)cc1)C1CCN(S(=O)(=O)c2ccc(Cl)cc2)CC1
COc1ccccc1CNc1nccn(-c2ccc(F)cc2)c1=O
CCOc1ccccc1CNC(=O)c1ccc2c(c1)nc1n2CCC(C)C1 (configuration not stated)
CSc1nn(Cc2cccc(C)c2)c(N)c1S(=O)(=O)c1ccccc1
COc1ccc(Cl)cc1NC(=O)CSc1nc(=O)[nH]c2c1CCCC2
CCOC(=O)c1c(NC(=O)c2ccc(S(=O)(=O)N(CC)CC)cc2)sc2c1CCCCC2
COc1ccccc1OCC(=O)Nc1nnc2n1CCS2
Cc1cccc(NC(=O)c2cc3c(C)nn(-c4ccccc4)c3s2)c1
Cc1cc(OC(C)C(=O)Nc2sc3c(c2C(N)=O)CCCC3)ccc1Cl (configuration not stated)
COc1ccc(Cc2nc3ccc(C(=O)NCc4ccccc4C)cc3o2)cc1
CCCCOc1ccc(CN2C(=O)C(=O)c3cc(Br)cc(C)c32)cc1OC
COc1ccc(CCN2C(=O)c3oc4cc(C)cc(C)c4c(=O)c3C2c2ccccc2F)cc1OC (configuration not stated)

Reference: PubChem BioAssay AID1347069 (National Center for Advancing Translational Sciences (NCATS), 2019)
